The panel holds about 83,000 compounds, 20% with a hit somewhere; the sample as a whole holds those more often.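 96-well plates, one dose, 48 hours. Percent growth reported; active if below 10.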 A number with no mark means an inactive call. Activity calls are given as the source filed them.
What follows are compounds tested on NCI-H23 lung (assay: NCI-60 one-dose screen, 48 h (100 = growth as untreated, 0 = no growth, -100 = all killed)). Conditions: 10 µM unless noted.
`CCCC[C@H](NC(=O)[C@H]1CCCN1C)C(=O)N(C)[C@H](C[C@@H](OC(C)=O)c1nc(C(=O)N[C@@H](Cc2ccccc2)C[C@H](C)C(=O)OCC)cs1)C(C)C` was tested, and the growth was 24.4%. For `COc1ccc2c(c1)c(-c1nc(-c3c[nH]c4ncccc34)cs1)cn2CCCCN1CCCCC1`, the growth was 1.32% (active). `COC(=O)[C@H](Cc1ccccc1)NC(=O)c1csc([C@@H](C[C@H](C(C)C)N(C)C(=O)[C@@H](NC(=O)[C@H]2CCCN2C)C2CC2)OC(C)=O)n1` gave a growth of 35.9%. In the case of `C[C@]12CC[C@H]3[C@@H](CC[C@]4(O)C[C@@H](O[C@@H]5O[C@H](CO)[C@@H](O[C@@H]6OC[C@@H](O)[C@H](O)[C@H]6O)[C@H](O)[C@H]5O)CC[C@]34C=O)[C@@]1(O)CC[C@@H]2C1=CC(=O)OC1`, the growth is reported as -37.1% (active). `c1cc2c(c3c1CCNC3)OCO2` was tested, and the growth was 94.8%. With `Fc1ccc2c(c1)c(-c1nc(-c3c[nH]c4ncccc34)cs1)cn2CCCCN1CCCCC1` the growth was -75.9% (active). `O=C(Nc1ccncc1F)c1cn(CC2CC2)c2ccccc12` was tested, and the growth was 101%. Work on `COP(=S)(N1CC1)N1CC1` yielded a growth of 101%. Work on `C/C=C(\C)C(=O)O[C@@H]1C(O)[C@H]2OC(COC(=O)CCC(=O)CCCCCC[C@H](CCCCC)O[C@@H]3OC(C)[C@H](OC(C)=O)C(O)[C@H]3O2)[C@H]1OC(=O)/C=C/c1ccccc1` (stereo partly specified) yielded a growth of 37.1%. `CCc1ccccc1[C@@H]1C[C@]2(C)CCO[C@@H]2OO1` gave a growth of 104%. `CC(=O)O[C@H](C[C@H](C(C)C)N(C)C(=O)[C@@H](NC(=O)[C@H]1CCCCN1C)C(C)(C)C)c1nc(C(=O)N[C@@H](Cc2ccccc2)C[C@H](C)C(=O)O)cs1` was tested, and the growth was 37.8%.

Reference: PubChem BioAssay (NCI)
